# Measured values from PubChem BioAssay.
# Inconclusive results are not listed. Activity calls are given as the source filed them. Unless noted, the rule behind the calls is not given here.
# How the values were obtained:
# [1] = growth inhibition of DIPG glioma cells, dose response, cell-based, SU-DIPG-XVII, MIPE5.0, CellTiter-Glo, qHTS (AID 1347060; cut-off not given, nearly all actives have AC50 up to about 26 µM;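 for AC50: cells exposed to compound for 48 hours before viability readout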); conditions: SU-DIPG-XVII viability, CellTiter-Glo ATP luminescence
# [2] = viability loss in pontine glioma line – cell-based, SU-DIPG-XXV, MIPE5.0, CellTiter-Glo, qHTS, dose response (AID 1347065; cut-off not given, nearly all actives have AC50 up to about 26 µM;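 note: cells exposed to compound for 48 hours before ATP readout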); conditions: CellTiter-Glo ATP luminescence
# [3] = JHH-DIPG-1 glioma cell viability, MIPE5.0 library, CellTiter-Glo luminescence, qHTS (AID 1347067; cut-off not given, nearly all actives have AC50 up to about 26 µM;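 note: cells exposed to compound for 48 hours before readout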); conditions: JHH-DIPG-1 glioma viability, CellTiter-Glo ATP luminescence
# [4] = CRL2098 osteosarcoma cell growth inhibition, synergistic combos for chromothripsis tumors, BGB or cisplatin IC20 combos (AID 1671454; in the data active = inhibition above about 80%;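 note: cells exposed for 96 h before readout; 0% = vehicle DMSO and 100% = killing by high DMSO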); conditions: CRL2098 osteosarcoma cells, drug combinations, stronger effect = higher value
# [5] = HD-MB03 medulloblastoma cell growth inhibition, synergistic combos for chromothripsis tumors, BGB or cisplatin IC20 combos (AID 1671455; in the data active = inhibition above about 83%;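 note: 0% = vehicle DMSO and 100% = high DMSO as cytotoxic control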); conditions: HD-MB03 medulloblastoma cells, stronger effect = higher value
# [6] = UWB1.289 ovarian carcinoma cell growth inhibition, synergistic combos for chromothripsis tumors, BGB or cisplatin combos (AID 1671456; in the data active = inhibition above about 80%;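 note: cells exposed to compound for four days; 0% = vehicle DMSO and 100% = killing by high DMSO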); conditions: UWB1.289 ovarian carcinoma cells, stronger effect = higher value
# [7] = LFS_MB_2R medulloblastoma cell growth inhibition, synergistic combos for chromothripsis tumors, cisplatin combos (AID 1671457; in the data active = inhibition above about 80%;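 note: cells exposed to compound for four days before readout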); conditions: LFS_MB_2R medulloblastoma cells, stronger effect = higher value
# [8] = UWB1.289_BRCA1 ovarian cancer growth, cell-based, BGB or cisplatin combinations (AID 1671459; in the data active = inhibition above about 80%); conditions: UWB1.289 BRCA1 ovarian carcinoma, drug combinations, stronger effect = higher value
# [9] = human astrocyte viability loss, single and combined drugs, cytotoxicity control for chromothriptic childhood tumor combination screen, cell-based, BGB or cisplatin IC20 combos (AID 1671460; in the data active = inhibition above about 80%;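 note: cells exposed to compounds for 96 hours before viability readout; 0% = vehicle and 100% = killing control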); conditions: Human astrocytes, drug combinations, stronger effect = higher value
# [10] = growth inhibition of DIPG glioma cells, dose response, cell-based, SU-DIPG-XIII, MIPE5.0, CellTiter-Glo, qHTS (AID 1347064; cut-off not given, nearly all actives have AC50 up to about 23 µM;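 for AC50: cells exposed to compound for 48 hours before the viability read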); conditions: SU-DIPG-XIII viability, CellTiter-Glo ATP luminescence
# [11] = test system: Aerobactin synthetase IucA (Klebsiella pneumoniae); assay: IucA aerobactin synthetase inhibitors, biochemical, Tocris library, absorbance (AID 1345561); conditions: purified IucA enzyme assay, absorbance (OD) read-out; stronger effect = lower value;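 tested at 8 µM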;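 note: 100% = enzyme without compound and 0% = no enzyme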
# [12] = target: ATP-dependent translocase ABCB1 (Homo sapiens) (UniProt P08183); assay: MDR1 (ABCB1) efflux transporter inhibition, cell-based (AID 377; in the data active = fluorescence slope change above about 50%); conditions: MDR1-expressing cells, fluorescent substrate accumulation slope; stronger effect = higher value; concentration not given here
# Chain of ATP-dependent translocase ABCB1 (Homo sapiens) (P08183 whole entry, looked up): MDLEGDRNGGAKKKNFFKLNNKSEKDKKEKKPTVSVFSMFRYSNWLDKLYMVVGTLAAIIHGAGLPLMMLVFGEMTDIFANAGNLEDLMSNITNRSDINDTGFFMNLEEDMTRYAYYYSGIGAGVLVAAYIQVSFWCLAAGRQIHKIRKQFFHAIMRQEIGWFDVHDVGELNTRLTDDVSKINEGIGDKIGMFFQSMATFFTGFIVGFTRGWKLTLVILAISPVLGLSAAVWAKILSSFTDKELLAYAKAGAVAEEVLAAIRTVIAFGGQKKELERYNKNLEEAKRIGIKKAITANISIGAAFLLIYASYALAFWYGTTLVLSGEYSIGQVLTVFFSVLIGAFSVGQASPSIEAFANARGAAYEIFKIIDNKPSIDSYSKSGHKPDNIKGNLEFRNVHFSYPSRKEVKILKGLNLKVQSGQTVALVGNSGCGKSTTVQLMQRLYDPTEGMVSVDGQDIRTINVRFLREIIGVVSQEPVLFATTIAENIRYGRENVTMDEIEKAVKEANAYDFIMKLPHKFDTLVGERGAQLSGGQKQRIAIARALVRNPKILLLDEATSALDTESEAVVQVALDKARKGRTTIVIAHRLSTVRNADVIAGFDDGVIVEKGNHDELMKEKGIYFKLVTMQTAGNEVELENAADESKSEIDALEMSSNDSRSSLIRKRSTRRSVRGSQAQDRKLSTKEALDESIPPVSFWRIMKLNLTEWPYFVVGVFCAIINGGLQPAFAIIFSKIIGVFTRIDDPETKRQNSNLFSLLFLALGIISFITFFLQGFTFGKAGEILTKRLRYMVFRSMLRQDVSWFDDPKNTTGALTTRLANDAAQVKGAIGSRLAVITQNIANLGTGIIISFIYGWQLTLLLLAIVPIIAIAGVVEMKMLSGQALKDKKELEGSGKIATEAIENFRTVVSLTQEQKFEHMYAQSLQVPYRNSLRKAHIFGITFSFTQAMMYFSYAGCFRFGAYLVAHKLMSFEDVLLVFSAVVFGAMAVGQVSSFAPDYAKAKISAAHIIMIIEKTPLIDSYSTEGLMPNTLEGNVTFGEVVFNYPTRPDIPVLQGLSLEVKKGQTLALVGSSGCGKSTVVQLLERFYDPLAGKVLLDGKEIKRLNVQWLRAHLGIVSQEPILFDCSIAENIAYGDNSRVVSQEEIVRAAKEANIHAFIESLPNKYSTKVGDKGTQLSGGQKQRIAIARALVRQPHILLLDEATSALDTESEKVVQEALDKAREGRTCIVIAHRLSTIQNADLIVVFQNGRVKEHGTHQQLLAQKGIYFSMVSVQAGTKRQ
# [13] = circadian clock period modulators, cell-based, LOPAC library, luminescence reporter (AID 2774); conditions: circadian reporter cells, at 7 µM, actives lie on both sides;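 note: values are relative to mean of DMSO wells on each plate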
# [14] = test system: Hepatitis C virus NS3 helicase; assay: HCV NS3 helicase inhibitors, primary screen, biochemical, fluorescence polarization, LOPAC1280 library (AID 687035; in the data active = inhibition above about 37%); conditions: Purified HCV NS3 helicase, Cy5-dT15 ssDNA binding fluorescence polarization; stronger effect = higher value; concentration not given here
# [15] = Cy5 fluorescence quenching or enhancement artefacts, artefact control for HCV NS3 helicase inhibitor project, biochemical, LOPAC1280 (AID 687037); conditions: Cy5-DNA-NS3h complex fluorescence interference counterscreen
# [16] = phospholipid biosynthesis inhibitors in animal cells, primary screen, cell-based, LOPAC library, screen 4 (AID 1347384); conditions: phospholipid biosynthesis inhibition screen, at 10 µM
# [17] = SU-DIPG-VI glioma cell viability, MIPE4.0 library, CellTiter-Glo luminescence, qHTS (AID 1347066; cut-off not given, nearly all actives have AC50 up to about 30 µM;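 note: cells exposed to compound for 48 hours before readout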); conditions: CellTiter-Glo ATP luminescence
# [18] = SU-DIPG-XXV glioma cell viability, MIPE5.0 library, qHTS (AID 1347068; cut-off not given, nearly all actives have IC50 up to about 30 µM)
# [19] = polyglutamine-triggered caspase-3 activation inhibitors, cell-based (AID 1583); conditions: polyglutamine-induced caspase-3 activation, cell assay; stronger effect = higher value;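 tested at 10 µM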
compound,measurement,setting,value
N=c1ccn2c(n1)O[C@H]1[C@H](O)[C@@H](CO)O[C@H]12,AC50,[1],1.18 µM (active)
same,outcome,[2],inactive
same,outcome,[3],inactive
same,inhibition,[4]; at 0.5 µM,32.1% (inactive)
same,inhibition,"[4]; measured here: combination with BGB at IC20, at 0.5 µM",-10.4%
same,inhibition,"[4]; measured here: combination with cisplatin at IC20, at 0.5 µM",52.4%
same,inhibition,[5]; at 0.5 µM,89.9% (active)
same,inhibition,"[5]; measured here: combo with BGB at IC20, at 0.5 µM",84%
same,inhibition,"[5]; measured here: combo with cisplatin at IC20, at 0.5 µM",91.1%
same,inhibition,[6]; at 0.5 µM,1.85% (inactive)
same,inhibition,"[6]; measured here: inhibition with BGB combination, at 0.05 µM",-40.2%
same,inhibition,"[6]; measured here: inhibition with cisplatin combination, at 0.05 µM",-14.8%
same,inhibition,[7]; at 0.5 µM,-10.7% (inactive)
same,inhibition,"[7]; measured here: combination with cisplatin, at 0.5 µM",6.24%
same,inhibition,"[7]; measured here: combination with cisplatin, at 5 µM",44.7%
same,inhibition,"[8]; BGB combination, concentration series, at 5 µM",22.3%
same,inhibition,[8]; at 0.5 µM,7.05% (inactive)
same,inhibition,"[8]; cisplatin combination, concentration series, at 5 µM",41.2%
same,inhibition,[9]; at 0.5 µM,27.9% (inactive)
same,inhibition,"[9]; measured here: combo with BGB IC20, at 0.5 µM",22.9%
same,inhibition,"[9]; measured here: combo with cisplatin IC20, at 0.5 µM",18.2%
CC[C@@]1(O)C[C@H](O[C@H]2C[C@H](N(C)C)[C@H](O[C@H]3C[C@H](O)[C@H](O[C@H]4CCC(=O)[C@H](C)O4)[C@H](C)O3)[C@H](C)O2)c2c(cc3c(c2O)C(=O)c2c(O)cccc2C3=O)[C@H]1C(=O)OC,AC50,[1],14.8 µM (active)
same,AC50,[10],16.6 µM (active)
same,AC50,[2],14.8 µM (active)
same,AC50,[3],11.8 µM (active)
O=C(O)Cc1nn(Cc2ccc(Br)cc2F)c(=O)c2ccccc12,remaining activity,[11],92.7% (inactive)
CC(=O)[C@H]1CC[C@H]2[C@@H]3CCC4=CC(=O)CC[C@]4(C)[C@H]3CC[C@]12C,fluorescence slope change,[12],82.5% (active)
same,period change,[13],0.25 h (inactive)
same,inhibition,[14],-4% (inactive)
same,fluorescence ratio (interference),[15],0.9 (inactive)
same,outcome,[16],inactive
C[C@H]1O[C@@H](O[C@H]2[C@@H](O)C[C@H](O[C@H]3[C@@H](O)C[C@H](O[C@H]4CC[C@@]5(C)[C@H](CC[C@@H]6[C@@H]5C[C@@H](O)[C@]5(C)[C@@H](C7=CC(=O)OC7)CC[C@]65O)C4)O[C@@H]3C)O[C@@H]2C)C[C@H](O)[C@@H]1O,fluorescence slope change,[12],24.1% (inactive)
same,AC50,[1],0.166 µM (active)
same,AC50,[10],0.132 µM (active)
same,AC50,[2],0.166 µM (active)
same,AC50,[17],0.0959 µM (active)
same,AC50,[3],0.0661 µM (active)
C[C@H](CCC(=O)O)[C@H]1CC[C@H]2[C@@H]3[C@H](O)C[C@@H]4C[C@H](O)CC[C@]4(C)[C@H]3CC[C@]12C,outcome,[1],inactive
same,outcome,[10],inactive
same,outcome,[17],inactive
same,outcome,[3],inactive
same,outcome,[18],inactive
CC1(C)[C@@H](O)CC[C@]2(C)[C@H]3C(=O)C=C4[C@@H]5C[C@@](C)(C(=O)O)CC[C@]5(C)CC[C@@]4(C)[C@]3(C)CC[C@@H]12,outcome,[1],inactive
same,outcome,[17],inactive
same,outcome,[3],inactive
same,outcome,[18],inactive
O=C(O)C1=CCNCC1,inhibition,[19],3.63%
same,period change,[13],0.375 h (inactive)
same,inhibition,[14],-3% (inactive)
same,fluorescence ratio (interference),[15],1 (inactive)
same,remaining activity,[11],102% (inactive)
same,outcome,[16],inactive
O=C(O)c1cc(=O)c2ccc(Cl)cc2[nH]1,period change,[13],-0.105 h (inactive)
same,remaining activity,[11],104% (inactive)
O=C(/C=C/c1ccc(O)c(O)c1)O[C@H](Cc1ccc(O)c(O)c1)C(=O)O,remaining activity,[11],105% (inactive)
CN[C@H](CC(C)C)C(=O)N[C@H]1C(=O)N[C@@H](CC(N)=O)C(=O)N[C@H]2C(=O)N[C@H]3C(=O)N[C@H](C(=O)N[C@H](C(=O)O)c4cc(O)cc(O)c4-c4cc3ccc4O)[C@H](O)c3ccc(c(Cl)c3)Oc3cc2cc(c3O[C@@H]2O[C@H](CO)[C@@H](O)[C@H](O)[C@H]2O[C@H]2C[C@](C)(N)[C@H](O)[C@H](C)O2)Oc2ccc(cc2Cl)[C@H]1O,period change,[13],-0.05 h (inactive)
same,inhibition,[14],-5% (inactive)
same,fluorescence ratio (interference),[15],1 (inactive)
same,outcome,[1],inactive
same,outcome,[2],inactive
same,outcome,[3],inactive
same,outcome,[18],inactive
same,outcome,[16],inactive
CC1(C)[C@@H](O[C@H]2O[C@H](C(=O)O)[C@@H](O)[C@H](O)[C@H]2O[C@@H]2O[C@H](C(=O)O)[C@@H](O)[C@H](O)[C@H]2O)CC[C@]2(C)[C@H]3C(=O)C=C4[C@@H]5C[C@@](C)(C(=O)O)CC[C@]5(C)CC[C@@]4(C)[C@]3(C)CC[C@@H]12,outcome,[17],inactive
C[C@@]12C[C@@]3(O)O[C@@H](O1)[C@]1(COC(=O)c4ccccc4)[C@H]3C[C@@]12O[C@@H]1O[C@H](CO)[C@@H](O)[C@H](O)[C@H]1O,outcome,[17],inactive
C[C@H]1[C@H](C)CC[C@]2(C(=O)O)CC[C@]3(C)C(=CC[C@@H]4[C@@]5(C)CC[C@H](O)C(C)(C)[C@@H]5CC[C@]43C)[C@H]12,AC50,[2],18.6 µM (active)
same,outcome,[18],inactive
C=C[C@H]1CN2CCC1C[C@@H]2[C@@H](O)c1ccnc2ccc(OC)cc12 (some centres undefined),fluorescence slope change,[12],95% (active)
same,period change,[13],-0.225 h (inactive)
same,inhibition,[14],-1% (inactive)
same,fluorescence ratio (interference),[15],1 (inactive)
same,outcome,[16],inactive
CN1[C@@H]2CC[C@H]1CC(OC(=O)[C@H](CO)c1ccccc1)C2 (some centres undefined),fluorescence slope change,[12],17.8% (inactive)
NC(=NCc1ccccc1)NC(=O)c1nc(Cl)c(N)nc1N,fluorescence slope change,[12],28% (inactive)
same,inhibition,[19],7.39%
same,period change,[13],0.11 h (inactive)
same,inhibition,[14],-1% (inactive)
same,fluorescence ratio (interference),[15],1 (inactive)
same,AC50,[2],18.6 µM (active)
same,outcome,[17],inactive
same,outcome,[16],inactive
CC(Oc1ccccc1)C(=O)N[C@@H]1C(=O)N2[C@@H]1SC(C)(C)[C@@H]2C(=O)O (some centres undefined),fluorescence slope change,[12],56.9% (active)
same,inhibition,[19],11.2%
CCOc1ccc2c(c1)C(C)=CC(C)(C)N2,fluorescence slope change,[12],16.6% (inactive)
same,inhibition,[19],14.7%
O=C(N[C@@H](Cc1ccccc1)C(=O)CCl)OCc1ccccc1,period change,[13],-0.215 h (inactive)
same,inhibition,[14],0% (inactive)
same,fluorescence ratio (interference),[15],1 (inactive)
same,outcome,[16],inactive
